A number with no mark means an inactive call. How the calls were made is not given here.

A short description of this test: placental alkaline phosphatase inhibitors, dose response, counter-screen, biochemical, colorimetric (AID 779). The conditions noted are these: PLAP counter-screen, colorimetric OD read-out.
In the case of `CC(C)CC(C(=O)Nc1oc(-c2ccco2)c(-c2ccco2)c1C#N)N1C(=O)c2ccccc2C1=O` (configuration not stated), the IC50 was more than 50 µM. The figure for `Fc1ccc(-c2cc3nc4c(c(N5CCOCC5)n3n2)CCCC4)cc1` is more than 50 µM; for `CCN(CC)CCCN(Cc1cc2cc3c(cc2[nH]c1=O)OCCO3)C(=O)Nc1ccccc1` it is more than 50 µM. In the case of `O=C(Nc1cccc2c1CCCC2)c1cc([N+](=O)[O-])ccc1Cl` it was more than 50 µM. In the case of `Cc1ccc(CNC(=O)CN2CCC(C(N)=O)CC2)cc1`, the IC50 is more than 50 µM. The figure for `Cc1ccccc1C(=O)c1cccn1CC(=O)NCC1CCCO1` (configuration not stated) is more than 50 µM; for `O=C(NCc1ccccc1)c1ccc2nc(-c3ccco3)c(-c3ccco3)nc2c1` it is more than 50 µM. In the case of `C=CCOC(=O)c1cc(-c2ccc(/C=C3\C(=O)NC(=O)C(C#N)=C3C)o2)ccc1Cl` it was more than 50 µM; in that of `CCn1c(SCc2nc(-c3ccccc3)no2)nnc1-c1cccs1`, more than 50 µM.

`COc1ccc(NC2=Nc3ccccc3N3C2=Nc2c(c(C)nn2-c2ccc(C)cc2)C3c2cccnc2)cc1` (configuration not stated): the IC50 is more than 50 µM. In the case of `CCOc1ccc(/C=C/C2=Cc3c(sc(NC(=O)CSc4n[nH]c(N)n4)c3C#N)C(C)(C)C2)cc1` it was more than 50 µM. Consider `CCN1/C(=C/c2ccc3cccc(C)c3[n+]2CC)Sc2ccccc21`, for which the IC50 was more than 50 µM. The figure for `CCOC(=O)C1=C(C)N=c2s/c(=C/c3ccco3)c(=O)n2C1c1cccc(OC)c1` (configuration not stated) is more than 50 µM; for `CCOc1ccc(S(=O)(=O)N(CC(=O)N/N=C/c2ccc(-c3ccc([N+](=O)[O-])cc3)o2)c2ccccc2)cc1` it is more than 50 µM; for `O=S(=O)(c1ccc2nc(-c3ccco3)c(-c3ccco3)nc2c1)N1CCOCC1` it is more than 50 µM. The figure for `CCCN1C(=O)/C(=C/C=C2\N(CC)c3ccccc3C2(C)C)SC1=S` is more than 50 µM; for `COc1ccc2sc3ccccc3c(=O)c2c1OC` it is more than 50 µM; for `COc1ccc(S(=O)(=O)Nc2cc(Sc3ncn[nH]3)c(O)c3ccccc23)cc1` it is more than 50 µM. In the case of `CCCCCn1nc(-c2ccccc2)c2nc3ccccc3nc21` it was more than 50 µM. Regarding `CCn1c2ccc(Cl)cc2c2nc3ccccc3nc21`, the IC50 was more than 50 µM. In the case of `O=[N+]([O-])c1ccc(N2N=C(c3ccco3)CC2c2ccccc2)cc1` (configuration not stated) it was more than 50 µM; in that of `Cc1ccc2cc(C=C(C#N)C#N)c(N3CCCCC3)nc2c1`, more than 50 µM. The figure for `Cc1cc(C)n(CNc2nc(C(F)(F)F)cs2)n1` is more than 50 µM; for `Oc1c(N=Nc2ccccn2)ccc2ccccc12` it is more than 50 µM; for `CSc1ccccc1N=Cc1nc(-c2ccccc2)oc1O` it is more than 50 µM. The figure for `Cc1ccc2cc(/C=C3\N=C(c4ccccc4)OC3=O)c(N3CCOCC3)nc2c1` is more than 50 µM; for `CC(C)C(C(=O)O)N1C(=O)/C(=C/C=C/c2ccco2)SC1=S` (configuration not stated) it is more than 50 µM.

As to `Oc1ccc(-c2cn3c(n2)SCC3)cc1O`, the IC50 was more than 50 µM. In the case of `Cn1c(=O)[nH]c(=O)c2c1nc1n2CCN1Cc1ccccc1` it was more than 50 µM. With `CC1(C)CCCN(C(=O)c2coc(=O)c(Br)c2)C1`, the IC50 was more than 50 µM.

In the case of `O=[N+]([O-])c1ccc(N(c2ccccc2)c2ccccc2)cc1`, the IC50 is more than 50 µM. In the case of `COC(=O)Sc1nnc(-c2ccc(Br)cc2)o1` it was more than 50 µM.

These data come from PubChem BioAssay AID779 (Sanford-Burnham Center for Chemical Genomics, 2007).
